MCF10A rerep – DNA re-replication induction in MCF 10a cells. Potency, µM (top dose mostly 46.1 µM), for inactives: at the highest dose activity, positive = re-replication, usual class: activators. 350,000 tested, 2.9% active. MCF 10A DNA re-replication, Hoechst nuclear intensity, 48 h; further: % of control where 0% means no effect; nearly all actives have a fitted effect of over 50% in size
KB-3-1 cytotox – KB-3-1 parental cell cytotoxicity | 400,000 tested, 1.4% active | KB-3-1 viability, CellTiter-Glo ATP luminescence, 72 h | Potency, µM (series often up to 46.1 µM), actives largely listed as cytotoxic; further: on the % scale 0 is the no-effect control and ±100 the full control effect; nearly all actives have a fitted effect of over 60% in size
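Multi-concentration cytotoxicity screen in KB-3-1 cells grown in DMEM lacking phenol red with 10% FBS. After 72 h at 37 °C with compound, ATP-dependent luminescence was recorded.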
KB-V1 MDR tox – KB-V1 MDR subline cytotoxicity; 400,000 tested, 3.4% active; Potency, µM (doses to about 46.1 µM), hits mostly cytotoxic; AID 1347076; KB-V1 MDR cells viability, CellTiter-Glo, 72 h; further: on the % scale 0 is the no-effect control and ±100 the full control effect; nearly all actives have a fitted effect of over 60% in size
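Potencies derive from concentration-effect curves fitted to normalized luminescence (CellTiter-Glo) of KB-V1 cells treated for 72 h at 37 degrees C in phenol-red-free DMEM containing 10% FBS.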
PTAP TSG101 blk – blocks PTAP/TSG101 interaction to inhibit HIV-1 budding; Fluorescence polarization, FITC-PTAP peptide / Tsg101 binding; Potency, µM (doses to about 115 µM), for the others: at the highest dose activity change, negative = inhibition, hits mostly inhibitors; 340,000 tested, under 10 active; active means well fitted inhibition curve with a large enough effect in the main read-out, with a control signal flat, not every such curve was filed as active; inconclusive means small, poorly fitted or top-dose-only effect, or effect the other way, or a change in a side signal; inactive means no such curve, though single readings can be large or run the other way; further: % of control where 0% means no effect
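Fluorescence anisotropy tracks displacement of a FITC-tagged PTAP peptide (50 nM) from the Tsg101 binding domain (10 uM), following a 20 min room-temperature incubation at pH 7.5.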
SW480 rereplic – inducers of DNA re-replication in SW480 colon cancer cells | SW480 DNA re-replication, Hoechst DNA content imaging, 48 h | Potency, µM (top dose mostly 46.1 µM), for the others: at the highest dose re-replication activation, actives largely listed as activators | 340,000 tested, 1.8% active | AID 624297; further: % of control where 0% means no effect; nearly all actives have a fitted effect of over 55% in size
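Image-based DNA-content assay: after two days of treatment, nuclei were labelled with the DNA dye Hoechst and imaged, and hits were compounds raising the count of nuclei showing high fluorescence intensity.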
RGS4 inhibitor – inhibitors of human regulator of G protein signaling 4; P49798; Transcreener GDP fluorescence polarization, RGS4-accelerated GTP hydrolysis; Potency, µM (top dose mostly 114 µM), for the others: at the top dose activity change, negative = inhibition, actives largely listed as inhibitors; 390,000 tested, 0.039% active; AID 504845; further: on the % scale 0 is the no-effect control and ±100 the full control effect; nearly all actives have a fitted effect of over 75% in size
Target sequence (P49798 whole entry, looked up): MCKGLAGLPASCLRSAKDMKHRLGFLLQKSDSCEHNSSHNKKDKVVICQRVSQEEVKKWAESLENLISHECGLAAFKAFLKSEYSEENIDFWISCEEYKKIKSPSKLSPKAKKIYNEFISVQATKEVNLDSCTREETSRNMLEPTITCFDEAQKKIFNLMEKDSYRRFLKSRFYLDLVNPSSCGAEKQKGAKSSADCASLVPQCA
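MLSMR compounds (23 nl, pin-transferred) preincubated 10 min at room temperature with a 500nM (2x) first reagent, then RGS4 at 900nM (2x) plus Transcreener GDP mix added; fluorescence polarization (620/688 nm) read before and after 90 min at 30 °C.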
* = called active by the depositor; i = inactive; ? = inconclusive; . = no result given; [ ] = remark or other dose. Only some compounds are listed: those with a hit (about 6.6% of all), similar ones and a draw of the others. Unless noted, the call rests on the fitted dose curve; in most records, active means well fitted curve in the direction sought with a large enough effect; inconclusive means small, poorly fitted or top-dose-only effect, or another doubt; inactive means no such curve, though single readings can be large; an effect the other way counts as inactive or inconclusive. Potency means the concentration at half of the fitted maximal effect.

SMILES	MCF10A rerep	KB-3-1 cytotox	KB-V1 MDR tox	PTAP TSG101 blk	SW480 rereplic	RGS4 inhibitor
CCc1ccc(N=C2NC(=O)/C(=C/c3cc(OC)c(O)c(OC)c3)S2)cc1	?	i	?	-1%	11%	-19%
O=S(=O)(O)c1c(NS(=O)(=O)c2ccccc2)ccc2ccccc12	.	.	.	.	.	8%
CC1=C(O)C(=O)C(C2=C(O)C(=O)C(C)=C(O)C2=O)=C(O)C1=O	0%	?	?	2%	-11%	10%
CCOc1ccc(-c2nnc(SCC(=O)NCc3ccccc3)nc2-c2ccc(OCC)c(OC)c2)cc1OC	.	i	i	.	.	-10%
CC1CC(C)C(=O)C(C(CC2CC(=O)NC(=O)C2)OC(=O)CC(=O)c2ccccc2)C1 (stereo unspecified)	?	2.6µM*	?	1%	11%	9%
Oc1ccc(Cl)cc1/C=C/c1ccc2cccc(O)c2n1	?	?	i	0%	21µM*	-4%
COc1ccccc1C(=O)NC(C)C(c1cccs1)N1CCN(C)CC1 (stereo unspecified)	-9%	i	18µM*	.	3%	17%
CCn1cc(C(=O)NCc2ccc(Cl)cc2)c(=O)c2cc(S(=O)(=O)N(C)C)ccc21	?	i	15µM*	-7%	?	15%
CCCC1=Nc2cc(C(=O)NCCCOC(C)C)ccc2Sc2ccccc21	2.6µM*	4.6µM*	7.3µM*	-1%	5.8µM*	-15%
CCCSCCCNC(=O)C1CCCN(c2nn3cc(-c4ccc(OC)cc4)nc3s2)C1 (stereo unspecified)	.	i	i	.	.	-1%
Cc1cc(S(=O)(=O)ON2C(=O)c3ccccc3C2=O)ccc1F	?	?	i	-2%	8%	?
O=CNc1cc(-c2cccc(F)c2)cn2c(-c3ccc(F)c(Cl)c3)cnc12	.	?	23µM*	.	.	.
Cc1ccc(S(=O)(=O)NCCC(=O)Nc2ccc(Cl)c(Cl)c2)cc1	?	?	15µM*	5%	-3%	10%
CCOc1cc(CNC2CCCC2)cc(Cl)c1OCc1ccccc1	?	?	?	-1%	?	-12%
CCOC(=O)C1CCN(C(=O)COC(=O)/C=C/c2ccccc2)CC1	3%	?	i	-4%	7.3µM*	17%
Brc1ccc(-c2cn3nc4c(nc3n2)CCCC4)cc1	2%	i	i	1%	-4%	9%[11.4 µM]
COc1ccc(CCNC(=O)c2[nH]c(C)c(C(C)=O)c2C)cc1OC	0%	i	i	-10%	-9%	-10%
COc1ccc(NS(=O)(=O)c2cc([N+](=O)[O-])ccc2N/N=C/c2c(C)[nH]c3ccccc23)cc1	9.2µM*	i	i	8%	15%	-16%
COCc1c(C(=O)N2CCN(Cc3nc4ccccc4s3)CC2)oc2ccccc12	15%	i	23µM*	-1%	2%	?
O=C(Nc1cc(S(=O)(=O)N2CCOCC2)ccc1O)c1ccc(NS(=O)(=O)c2ccc(Cl)s2)cc1	-55%	i	i	-10%	106%	-12%
CC(C)c1ccc(NC(=O)Nc2cnccn2)cc1	4.1µM*	4.1µM*	?	-1%	?	5%
CCCN1C(C(=O)c2ccccc2)=C(OC(=O)COc2ccccc2)c2ccccc2S1(=O)=O	.	.	.	.	.	-2%
COc1ccc([C@H]2CC(=O)C=C(c3cc(Cl)ccc3OC)C2)cc1	?	?	?	-2%	?	5%
CC(=O)Nc1ccc(CNc2nc3cc(-c4ccsc4)sc3c(=O)n2C)cc1	.	?	23µM*	.	.	.
Oc1ccc(Cl)cc1C1C=C(c2ccc3c(c2)OCO3)NC(c2cc(Br)ccc2F)N1 (stereo unspecified)	.	.	.	.	.	-31%
O=C(CN1C(=O)c2ccccc2S1(=O)=O)Nc1cc(S(=O)(=O)N2CCOCC2)ccc1N1CCOCC1	.	?	i	.	.	24%

Screening results from PubChem.
